Where “and” joins values, the source holds several entries; their conditions need not be identical. Equal values may be shown once. The whole screen tested about 150,000 compounds, of which about 6,500 (4.3%) were called active. Another 12% or so got no clear call; they are omitted. This is one part of a sample in which actives are shown more often than they occur. Calls come from the whole dose curve; as a rule, active = well fitted inhibition curve with a large enough effect (not every such curve was filed as active); inconclusive = small, poorly fitted or top-dose-only effect, or another doubt; inactive = no such curve, though single readings can be large or run the other way.
% is set by controls: 0 for no effect and ±100 for the full control effect; potency is the fitted concentration of half-maximal effect.

Sequence of 15-hydroxyprostaglandin dehydrogenase [NAD(+)] (Homo sapiens) (P15428 whole entry, looked up): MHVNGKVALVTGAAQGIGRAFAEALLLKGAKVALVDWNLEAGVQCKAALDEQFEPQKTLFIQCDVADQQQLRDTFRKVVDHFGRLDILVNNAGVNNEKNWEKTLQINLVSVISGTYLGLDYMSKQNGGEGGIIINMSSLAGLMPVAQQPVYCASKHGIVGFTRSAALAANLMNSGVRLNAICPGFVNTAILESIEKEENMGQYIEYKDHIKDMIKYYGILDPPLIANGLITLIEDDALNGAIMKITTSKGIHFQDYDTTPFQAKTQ

This test addresses 15-hydroxyprostaglandin dehydrogenase [NAD(+)] (Homo sapiens) (UniProt P15428). As to the kind of experiment: qHTS Assay for Inhibitors of HPGD (15-Hydroxyprostaglandin Dehydrogenase). To be noted: purified HPGD, NADH fluorescence kinetic, PGE2 substrate; activity change, negative = inhibition: hits give low values. The essentials: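 20 nM HPGD preincubated 15 min at room temperature with compound in 50 mM Tris-HCl pH 8, 0.01% Tween 20. Started with 1 mM NAD+ and 30 uM prostaglandin E2; NADH fluorescence (360/450 nm) read 5 times over 30-s intervals, last minus first.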
A general note: In qHTS, concentration-response curves come from the screen itself.
For the molecule `c1ccc(CSc2nnc(-c3ccco3)n2Cc2ccccc2)cc1`, the activity change, negative = inhibition is -25.4% (inactive).

As for `C=C/C1=C/Cc2ccccc2[C@H](C[N+](=O)[O-])C(C(=O)OC)(C(=O)OC)C1`, the activity change, negative = inhibition was -16.5% (inactive).

Turning to `CCCCNC(=O)CSc1nnc(-c2ccco2)n1C`, the activity change, negative = inhibition was -11.5% (inactive).

Consider `CC(C)(C)CC(C)(C)NCC(O)COCCOc1ccc(Br)cc1` (configuration not stated), for which the activity change, negative = inhibition is -5.61% (inactive).

Regarding `CCc1cccc(C)c1NC(=O)CSc1nnc(-c2ccco2)n1N`, the activity change, negative = inhibition was -10.6% (inactive).

For the molecule `O=C(O)Cc1ccc(-c2ccccc2)cc1`, the activity change, negative = inhibition was -9.59% (inactive) and -19% (inactive).

With `CCCc1cc(=O)[nH]c(SCc2ccc(C#N)cc2)n1`, the Potency is 15.8 µM (active).

Take `Cc1cccc(C)c1NC(=O)C(c1ccccc1)N1CC(=O)Nc2ccccc21` (configuration not stated): the activity change, negative = inhibition was -5.54% (inactive).

As to `O=C(Nc1ccc(Cl)cc1)c1ccsn1`, the activity change, negative = inhibition was -18.4% (inactive).

For the molecule `O=C1NC(c2ccccc2)=NC1(Nc1ccccn1)C(F)(F)F` (configuration not stated), the activity change, negative = inhibition was -0.712% (inactive).

Regarding `Cn1ncc2c(Nc3cccc4ccccc34)ncnc21`, the activity change, negative = inhibition is -9.06% (inactive).

`CC1CCCN(C(=O)c2ccc3c(c2)C(=O)N(CCC2=CCCCC2)C3=O)C1` (configuration not stated): the Potency is 0.891 µM (active).

As for `Clc1ccccc1CSc1nnc(-c2ccco2)c(-c2ccco2)n1`, the Potency was 12.6 µM (active).

Regarding `c1nc(COc2nsnc2N2CCOCC2)cs1`, the Potency was 31.6 µM (active).

With `CCOc1cc(C(=S)N2CCOCC2)ccc1O`, the Potency was 12.6 µM (active).

Regarding `Cc1scc(C(=O)NNC(=S)NCc2ccccc2)c1C`, the activity change, negative = inhibition was -7.44% (inactive).

Regarding `CCN(CC)c1ccc2oc(=O)c(C)nc2c1`, the activity change, negative = inhibition is -16.7% (inactive).

For `Cn1cnc([N+](=O)[O-])c1Sc1ccccc1`, the Potency was 15.8 µM (active).

Consider `Cn1cc(CCC(=O)NCc2ccc3c(c2)OCO3)c2ccccc21`, for which the activity change, negative = inhibition is -17.1% (inactive).

As for `COc1ccccc1-n1c(C)nc2cc(C(=O)NCc3ccc4c(c3)OCO4)ccc21`, the activity change, negative = inhibition is -21.3% (inactive).

`CC(C)(C)C(=O)N1CCC[C@@]1(CO)C(=O)O`: the activity change, negative = inhibition was -2.24% (inactive).

Turning to `O=C1CC(c2cccc(Cl)c2)CC(O)=C1C=Nc1ccccc1` (configuration not stated), the activity change, negative = inhibition is -9.88% (inactive).

With `COc1c(C(=O)N2CCCC2)ccc2ccccc12`, the Potency was 12.6 µM (active).

As to `Cc1cc(=O)[nH]c(SCc2cc(Cl)ccc2OC(F)F)n1`, the Potency was 14.1 µM (active).

In the case of `O=C(NCCN1CCOCC1)c1cc(Sc2cccc(Cl)c2)nc2ccccc12`, the activity change, negative = inhibition is -1.7% (inactive).

In the case of `Cc1cc(C)cc(NC(=S)NCCCN2CCOCC2)c1`, the activity change, negative = inhibition was -3.2% (inactive).

Regarding `Cc1cccc2cc(CN(C(=O)c3cccs3)c3ccccc3)c(=O)[nH]c12`, the activity change, negative = inhibition is -18.7% (inactive).

Regarding `CCCCNC(=O)C(=O)c1ccccc1NC(C)=O`, the activity change, negative = inhibition was -11.5% (inactive).

With `COCCCN(C(=S)Nc1c(C)cc(C)cc1C)C(C)c1ccncc1` (configuration not stated), the activity change, negative = inhibition is -0.352% (inactive).

`COc1ccc(/C=N/NC(=O)c2ccc(Cl)cc2)cc1COC(C)=O`: the activity change, negative = inhibition was -5.1% (inactive).

Turning to `COc1ccc(-n2nnc3c(=O)n(CC(=O)N4CCC(Cc5ccccc5)CC4)cnc32)cc1`, the activity change, negative = inhibition is -23.8% (inactive).

With `O=c1[nH]n(-c2cccc(Cl)c2)c2ncccc12`, the Potency is 6.31 µM (active).

Take `CC1CN(C(=S)SCC(=O)c2ccccc2)CC(C)O1` (configuration not stated): the activity change, negative = inhibition was -10.1% (inactive).

For `CCOc1ccc(N2C(=O)/C(=C/c3ccc(C)o3)N(C)C2=S)cc1`, the activity change, negative = inhibition is -30% (inactive).

In the case of `O=C(Nc1ccccc1)Nc1ccccc1C(=O)NCc1ccco1`, the activity change, negative = inhibition is -6.05% (inactive).

With `c1coc(-c2nc3nc4ccccc4n3nc2-c2ccco2)c1`, the activity change, negative = inhibition was -14.3% (inactive).

In the case of `COc1cc(OC)cc(-c2nc3nc(C)c(CCC(=O)NCc4ccco4)c(C)n3n2)c1`, the activity change, negative = inhibition is -10.9% (inactive).

As to `CCOc1ccc(NC(=O)CSc2ncnc3c2sc2ccccc23)cc1`, the activity change, negative = inhibition was -9.21% (inactive).

As to `CCN(CC)S(=O)(=O)c1cccc(C(=O)Nc2ccccc2)c1`, the activity change, negative = inhibition is 0.0347% (inactive).

On to `Cc1nn(C)c(Oc2ccccc2)c1[N+](=O)[O-]`, for which the activity change, negative = inhibition was -7.95% (inactive).

Take `O=C(NC1CC1)c1cccc(Br)c1`: the activity change, negative = inhibition was -26.7% (inactive).

`COC(=O)c1cc(C(=O)OC)cc(N2C(=O)CC(N3CCN(c4ccccc4)CC3)C2=O)c1` (configuration not stated): the activity change, negative = inhibition is -19.8% (inactive).

`O=C(NC(=S)NC1CCSC1=O)c1ccccc1F` (configuration not stated): the activity change, negative = inhibition was -13.4% (inactive).

On to `C=CC1=C2C=C(C3CC3)N(CC(C)C)C=C2C(=O)C(C)(OC(=O)c2ccco2)C1=O` (configuration not stated), for which the activity change, negative = inhibition was -3.22% (inactive).

Consider `O=C(Nc1cccc(C(=O)N2CCCC2)c1)c1ccccc1`, for which the activity change, negative = inhibition is -13.5% (inactive).

`O=C(Nc1nnc(SCc2ccc(Cl)cc2Cl)s1)C1COc2ccccc2O1` (configuration not stated): the activity change, negative = inhibition was -24% (inactive).

As for `Cc1ccc(-n2c(SCC(=O)Nc3ncc(Cl)cc3Cl)nc3ccccc32)cc1`, the activity change, negative = inhibition was -16.1% (inactive).

For `Cc1ccc(C(=O)NCC2CCCO2)o1` (configuration not stated), the activity change, negative = inhibition was -12% (inactive).

`CNC(=O)CN1C(=O)c2ccccc2S1(=O)=O`: the activity change, negative = inhibition is 0.566% (inactive).

Turning to `CCOC(=O)N1CCN(C(=O)CSc2ccc(Cl)cc2)CC1`, the activity change, negative = inhibition was -15.4% (inactive).

Take `CCOC(=O)c1ccc2c(c1)nc(SCC(=O)NC(C)C)n2CC`: the Potency is 31.6 µM (active).

With `Nc1nnc(SCC(=O)OCc2ccc(Cl)c(Cl)c2)s1`, the activity change, negative = inhibition was -17.6% (inactive).

Consider `CC(=O)Nc1ccc(S(=O)(=O)Nc2nc3n(n2)C(c2ccccc2)CC(=O)N3)cc1` (configuration not stated), for which the activity change, negative = inhibition was -6.58% (inactive).

`COCCn1c(=NC(=O)c2ccccc2[N+](=O)[O-])sc2cc(S(C)(=O)=O)ccc21`: the activity change, negative = inhibition was -11.2% (inactive).

Consider `O=C(c1ccc(Cl)c(Cl)c1)N1CCCC1`, for which the Potency was 20 µM (active).

Turning to `CCN(C(=O)COc1cccnc1[N+](=O)[O-])C1CCS(=O)(=O)C1` (configuration not stated), the activity change, negative = inhibition is -10.7% (inactive).

Take `O=C(NCCCO)/C(=C\C=C\c1ccccc1)NC(=O)c1ccccc1Cl`: the activity change, negative = inhibition is -15.4% (inactive).

Turning to `CN(C)C(=O)c1ccc2c(c1)C1C3CCC(C3)C1C(c1ccccc1)N2` (configuration not stated), the activity change, negative = inhibition was -9.73% (inactive).

Turning to `CCc1nnc(NC(=O)c2cccs2)s1`, the activity change, negative = inhibition was -9.46% (inactive).

Take `Cc1ccc(CNC(=O)c2ccccc2CCc2ccccc2)cc1`: the activity change, negative = inhibition is -19.3% (inactive).

For the molecule `O=C(CCc1nc2ccccc2c(=O)[nH]1)OCC(=O)c1cccc(Cl)c1`, the activity change, negative = inhibition was -9.26% (inactive).

Consider `Cc1ccn(-c2cccc(-n3ccc(C)n3)n2)n1`, for which the activity change, negative = inhibition was -19.2% (inactive).

Take `Cc1ccc(OCC(=O)OC(C)CN(C)Cc2ccccc2)cc1` (configuration not stated): the activity change, negative = inhibition was -13.4% (inactive).

In the case of `COc1cc(NS(=O)(=O)c2ccc(N/C=C(\C=O)c3nc4cc(Cl)ccc4o3)cc2)nc(OC)n1`, the Potency was 14.1 µM (active).

Turning to `CCn1c(COc2ccc(OC)cc2)nnc1SCC(=O)Nc1cc(OC)ccc1OC`, the activity change, negative = inhibition was 1.56% (inactive).

Take `CCOC(=O)/C(=N\Nc1cc(Cl)ccc1Cl)N1CCN(C)CC1`: the activity change, negative = inhibition is -8.38% (inactive).

For `CN(C)c1ccc(/C=N\S(=O)(=O)c2ccccc2)cc1`, the activity change, negative = inhibition is -10.7% (inactive).

With `CCCCCCCC1=Cc2ccc(F)cc2C(C(C(=O)OC)C(=O)OC)N1C(=O)OC` (configuration not stated), the activity change, negative = inhibition was -2.63% (inactive) and -13.1% (inactive).

As to `COc1ccc(C(=O)NNC(=S)NC(=O)c2ccccc2[N+](=O)[O-])cc1`, the activity change, negative = inhibition was -1.33% (inactive).

On to `CCOC(=O)c1c(C)[nH]c(C(=O)NCc2ccccc2OC)c1C`, for which the activity change, negative = inhibition is -7.72% (inactive).

As to `COc1ccccc1-c1cc(C(=O)N2CCCCC2)no1`, the Potency is 3.55 µM (active).

In the case of `CCc1cccc(NC(=O)CCC(=O)O)c1`, the activity change, negative = inhibition was 6.1% (inactive).

For `O=[N+]([O-])c1ccccc1/C=N/n1c(COc2ccccc2)n[nH]c1=S`, the Potency was 7.08 µM (active).

Take `CCOc1cc(/C=N/O)cc(Br)c1OC`: the activity change, negative = inhibition was -21.3% (inactive).

As to `C[C@H]1Cc2c(-c3ccccc3)nc3c(c2CO1)CN(C(=O)C1CC1)CC3`, the activity change, negative = inhibition was -5.41% (inactive).

As for `CC1=C(C(N)=O)C(c2ccc3c(c2)OCO3)n2nc(-c3cccc(C)c3)nc2N1` (configuration not stated), the activity change, negative = inhibition was -3.51% (inactive).

Turning to `Nc1nc(SCC(=O)NNc2c(Cl)cc(Cl)cc2Cl)n[nH]1`, the Potency is 35.5 µM (active).

Consider `O=C1C2C3C=CC(C4CC34)C2C(=O)N1c1nccs1` (configuration not stated), for which the activity change, negative = inhibition is -6.02% (inactive).

In the case of `O=C(Nc1nc(-c2ccc(-c3ccccc3)cc2)cs1)c1cnccn1`, the activity change, negative = inhibition was -5.23% (inactive).

On to `C=CCNC(=S)NNC(=O)c1ccc(Br)o1`, for which the activity change, negative = inhibition is -14.9% (inactive).

Regarding `COc1ccc(C(=O)n2nc(-c3ccc(Cl)cc3)nc2N)cc1OC`, the activity change, negative = inhibition was -16.8% (inactive).

With `Cc1cc(C)n(C(=O)CCNC(=O)c2ccccc2Cl)n1`, the Potency was 15.8 µM (active).

Regarding `C=CCOC(=O)NC(c1ccc(F)c(F)c1)C(C(=O)COC)C(=O)OC` (configuration not stated), the activity change, negative = inhibition was -10.1% (inactive) and -9.32% (inactive).

Turning to `S=c1[nH]nc(-c2ccccc2)n1/N=C/c1c[nH]c2ccccc12`, the Potency was 2 µM (active).

For `CSc1ccccc1C(=O)Nc1cccc(C(C)=O)c1`, the activity change, negative = inhibition is -4.99% (inactive).

Take `O=S(=O)(Nc1ccc(Oc2ncccn2)c(Cl)c1)c1ccc(F)cc1`: the Potency is 35.5 µM (active).

For the molecule `COc1cc(NC(=S)NNC(=O)CC(C)C)c(OC)cc1Cl`, the Potency is 31.6 µM (active).

For `C=CCNC(=O)c1cc2nc(C3CC3)cc(C(F)F)n2n1`, the activity change, negative = inhibition is -7.97% (inactive).

For the molecule `O=C1NC(c2ccc(-c3ccccc3[N+](=O)[O-])o2)C(C(=O)c2ccc(Cl)cc2)C(O)(C(F)(F)F)N1` (configuration not stated), the activity change, negative = inhibition is -3.47% (inactive).

For `COc1cc(CCC(=O)OCC(=O)Nc2cccc(S(N)(=O)=O)c2)cc(OC)c1OC`, the activity change, negative = inhibition was -6.23% (inactive).

In the case of `O=[N+]([O-])c1ccc(N2CCNCC2)cc1NCc1cccnc1`, the activity change, negative = inhibition was -18.8% (inactive).

Regarding `COc1cc(C2CC(=O)N3CN(Cc4ccccc4)CSC3=C2C#N)ccc1OCc1ccccc1` (configuration not stated), the Potency was 10 µM (active).

On to `COc1cc2ccccc2cc1C(=O)Nc1ccc(S(=O)(=O)Nc2cc(C)on2)cc1`, for which the Potency was 20 µM (active).

On to `COc1cc(OC)nc(N/N=C(\c2ccccc2)c2ccncc2)n1`, for which the activity change, negative = inhibition is -10.6% (inactive).

For the molecule `COC(=O)C1=C(C(=O)OC)[C@@H]2Nc3ccccc3[C@@]23C[C@@H](C(=O)OC)N(S(=O)(=O)c2ccc([N+](=O)[O-])cc2)C3=N1`, the activity change, negative = inhibition is -10.9% (inactive).

Turning to `CCO/N=C(/C)c1c(O)cc(-c2ccccc2)n(-c2ccccc2)c1=O`, the activity change, negative = inhibition is -9.45% (inactive).

As to `O=C(Nc1ccn(Cc2ccc(F)cc2)n1)c1ccncc1`, the activity change, negative = inhibition is 1.11% (inactive).
